Reference: PubChem BioAssay (EPA / NIEHS)
Inconclusive results are not listed. Calls of active or inactive are those of the source. The calls were made as follows, unless noted: active = hit-call score of the fitted dose curve at least 0.9, where 1 is the maximum; inactive = score below 0.9.

What was measured:
[1] = BSK_3C_VCAM1: BioMAP Diversity Plus: 3C Assay for Vascular cell adhesion molecule 1 (VCAM1) Biomarker Activity (AID 2282999); conditions: BioMAP 3C HUVEC, VCAM1 ELISA, cytokine-stimulated; actives raise or lower the signal
How it was run: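 Human umbilical vein endothelial cells (3C system), biomarker read by ELISA 24 h after dosing; bidirectional fit against DMSO baseline. Cytotoxicity tracked by SRB total-protein staining in parallel cultures at biomarker time.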

[2] = BSK_4H_Eotaxin3: BioMAP Diversity Plus: 4H Assay for Eotaxin 3 Biomarker Activity (AID 2283000); conditions: primary human endothelial cells (HUVEC); actives raise or lower the signal;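 also: CCL26 protein level quantified by ELISA in parallel with SRB cytotoxicity check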
How it was run: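 Eotaxin-3 (CCL26) levels were measured by ELISA in HUVEC primary cultures 24 h post-dosing. Gain or loss of signal was fitted in both directions, with DMSO serving as baseline and negative control.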

[3] = biological target: human Peroxisome Proliferator-activated Receptor alpha (PPARa), PPARA (gene 5465) (UniProt Q07869); assay: ATG_PPARa_TRANS: Attagene TRANS-FACTORIAL HepG2 Assay for human Peroxisome Proliferator-activated Receptor alpha (PPARa) (AID 2283001; active = hit-call score of the fitted dose curve at least 0.9, where 1 is the maximum;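 as to AC50: potency for gain of reporter signal over DMSO so agonist or activator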)
How it was run: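 HepG2 cells transiently transfected with multiplexed GAL4-UAS reporters driven by exogenous chimeric NR-Gal4 proteins; reporter mRNA measured after 24 h dosing. Read-out by RT-PCR, 6-FAM labelling, HpaI digestion and capillary electrophoresis; gain of signal versus DMSO.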

[4] = biological target: human Peroxisome Proliferator-activated Receptor delta (PPARd), PPARD (gene 5467) (UniProt Q03181); assay: ATG_PPARd_TRANS: Attagene TRANS-FACTORIAL HepG2 Assay for human Peroxisome Proliferator-activated Receptor delta (PPARd) (AID 2283002; active = hit-call score of the fitted dose curve at least 0.9, where 1 is the maximum)
How it was run: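 HepG2 cells transiently transfected with GAL4-UAS multiplexed reporter units driven by exogenous chimeric NR-GAL4 proteins; 24 h compound exposure. Reporter mRNA measured by RT-PCR, 6-FAM primer extension, HpaI digestion and capillary electrophoresis; gain of signal fitted relative to DMSO.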

[5] = read-out: Intercellular Adhesion Molecule 1 (ICAM1), ICAM1 (gene 3383); assay: BSK_3C_ICAM1: BioMAP Diversity Plus: 3C Assay for Intercellular Adhesion Molecule 1 (ICAM1) Biomarker Activity (AID 2283003); conditions: primary human endothelial cells (HUVEC); actives raise or lower the signal
How it was run: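 HUVEC primary cells stimulated under 3C conditions; ICAM1 measured by ELISA 24 h after compound dosing. Curves fitted bidirectionally against the DMSO baseline. Overt cytotoxicity checked by SRB staining of parallel cultures.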

[6] = biological target: human Retinoic Acid Receptor beta (RARb), RARB (gene 5915) (UniProt P10826); assay: ATG_RARb_TRANS: Attagene TRANS-FACTORIAL HepG2 Assay for human Retinoic Acid Receptor beta (AID 2283004; active = hit-call score of the fitted dose curve at least 0.9, where 1 is the maximum)
How it was run: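 HepG2 cells were transiently transfected with GAL4-UAS reporter units that report activity of exogenous chimeric NR-Gal4 proteins, then exposed to compound for 24 h. Reporter mRNA was quantified by RT-PCR with capillary electrophoresis fluorescence, as gain of signal over DMSO.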

[7] = BSK_3C_Proliferation: Cell Proliferation Assessment in the BioMAP Diversity Plus: 3C Assay (AID 2283006); conditions: primary human endothelial cells (HUVEC);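 as to AC50: potency may reflect either rise or fall in cell number versus DMSO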
How it was run: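 Subconfluent HUVEC (3C system) cultured with chemical; relative cell number read at 48 h by sulforhodamine B total-protein staining (0.1% SRB after 10% TCA fixation, 560 nm). Bidirectional fit relative to DMSO.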

[8] = biological target: Peroxisome proliferator-activated receptor gamma (Homo sapiens) (UniProt P37231); assay: ATG_PPARg_TRANS: Attagene TRANS-FACTORIAL HepG2 Assay for human Peroxisome Proliferator-activated Receptor-gamma (PPARg) (AID 2283007; active = hit-call score of the fitted dose curve at least 0.9, where 1 is the maximum)
How it was run: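 Twenty-four hours after chemical dosing of transiently transfected HepG2 cells, isolated RNA was converted to cDNA, reporter sequences amplified and 6-FAM-labelled, then HpaI-digested and analysed by capillary electrophoresis. Signal increase against DMSO was fitted.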

[9] = biological target: Nuclear receptor subfamily 1 group I member 2 (Homo sapiens) (UniProt O75469); assay: ATG_PXR_TRANS: Attagene TRANS-FACTORIAL HepG2 Assay for human Pregnane X Receptor (PXR) (AID 2283008; active = hit-call score of the fitted dose curve at least 0.9, where 1 is the maximum)
How it was run: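 Measures mRNA induction of a GAL4-UAS-driven reporter in human HepG2 cells transiently expressing PXR fused to Gal4, following 24 h treatment. DMSO served as negative control and baseline.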

[10] = biological target: human Retinoic Acid Receptor gamma (RARg), RARG (gene 5916) (UniProt P13631); assay: ATG_RARg_TRANS: Attagene TRANS-FACTORIAL HepG2 Assay for human Retinoic Acid Receptor gamma (RARg) (AID 2283009; active = hit-call score of the fitted dose curve at least 0.9, where 1 is the maximum)
How it was run: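 HepG2 transiently transfected with GAL4-UAS reporter units and chimeric NR-Gal4 constructs; 24 h compound exposure. Reporter mRNA quantified by RT-PCR, FAM labeling, HpaI digestion and capillary electrophoresis; gain-of-signal versus DMSO.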

[11] = biological target: human RAR-related Orphan Receptor beta (RORb), RORB (gene 6096) (UniProt Q92753); assay: ATG_RORb_TRANS: Attagene TRANS-FACTORIAL HepG2 Assay for human RAR-related Orphan Receptor beta (RORb) (AID 2283010; active = hit-call score of the fitted dose curve at least 0.9, where 1 is the maximum)
How it was run: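 HepG2 cells transiently transfected with GAL4-UAS reporter units expressing chimeric NR-Gal4 protein; reporter mRNA measured 24 h after dosing by RT-PCR, 6-FAM labelling and capillary electrophoresis. Gain-of-signal fitted relative to DMSO baseline.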

[12] = biological target: human RAR-related Orphan Receptor gamma (RORg), RORC (gene 6097) (UniProt P51449); assay: ATG_RORg_TRANS: Attagene TRANS-FACTORIAL HepG2 Assay for human RAR-related Orphan Receptor gamma (RORg) (AID 2283011; active = hit-call score of the fitted dose curve at least 0.9, where 1 is the maximum)
How it was run: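 HepG2 cells transiently transfected with GAL4-UAS reporter units and chimeric RORg-Gal4 construct; after 24 h chemical exposure, reporter mRNA measured by RT-PCR with fluorescent capillary electrophoresis, gain of signal fitted against DMSO.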

[13] = biological target: Retinoic acid receptor RXR-alpha (Homo sapiens) (UniProt P19793); assay: ATG_RXRa_TRANS: Attagene TRANS-FACTORIAL HepG2 Assay for human Retinoid X Receptor alpha (RXRa) (AID 2283012; active = hit-call score of the fitted dose curve at least 0.9, where 1 is the maximum)
How it was run: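 HepG2 cells transiently transfected with GAL4-UAS reporter units and chimeric RXRa-Gal4 protein, treated 24 h. Reporter mRNA measured by RT-PCR, fluorescent labelling, HpaI digestion and capillary electrophoresis. Induction fitted against DMSO.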

[14] = read-out: E-selectin (Homo sapiens) (UniProt P16581); assay: BSK_3C_Eselectin: BioMAP Diversity Plus: 3C Assay for Eselectin Biomarker Activity (AID 2283015); conditions: primary human endothelial cells (HUVEC); actives raise or lower the signal;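 also: cell surface E-selectin protein quantified by ELISA 24 h after dosing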
How it was run: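 Primary human umbilical vein endothelial cells (3C system), read 24 h after compound addition; E-selectin measured by ELISA. Bidirectional curve fitting against DMSO baseline; cytotoxicity by parallel SRB total-protein staining.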

[15] = read-out: Interleukin-1 alpha (IL1a), IL1A (gene 3552); assay: BSK_BE3C_IL1a: BioMAP Diversity Plus: BE3C Assay for Interleukin-1 alpha (IL1a) Biomarker Activity (AID 2283016); conditions: primary human bronchial epithelial cells; actives raise or lower the signal
How it was run: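 Human primary bronchial epithelial cells, 24 h chemical exposure; IL-1a quantified by ELISA, fitted bidirectionally against DMSO. Cytotoxicity assessed in parallel by SRB total-protein staining at the time of measurement.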

[16] = read-out: Monocyte Chemoattractant Protein-1 (MCP1), CCL2 (gene 6347); assay: BSK_3C_MCP1: BioMAP Diversity Plus: 3C Assay for Monocyte Chemoattractant Protein-1 (MCP1) Biomarker Activity (AID 2283017); conditions: primary human endothelial cells (HUVEC); actives raise or lower the signal
How it was run: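 Human umbilical vein endothelial cells (3C system) exposed to chemicals for 24 h; MCP-1 quantified by ELISA against the DMSO baseline with bidirectional fitting, and parallel SRB staining used to assess cytotoxicity.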

[17] = read-out: Monocyte Chemoattractant Protein-1 (MCP1), CCL2 (gene 6347); assay: BSK_4H_MCP1: BioMAP Diversity Plus: 4H Assay for Monocyte Chemoattractant Protein-1 (MCP1) Biomarker Activity (AID 2283018); conditions: primary human endothelial cells (HUVEC); actives raise or lower the signal
How it was run: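 Human umbilical vein endothelial cells (4H system) exposed to chemicals for 24 h in 96-well format. MCP-1 measured by ELISA; bidirectional fitting against DMSO, with SRB total-protein staining in parallel cultures for cytotoxicity.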

[18] = biological target: human Retinoid X Receptor beta (RXRb), RXRB (gene 6257) (UniProt P28702); assay: ATG_RXRb_TRANS: Attagene TRANS-FACTORIAL HepG2 Assay for human Retinoid X Receptor beta (RXRb) (AID 2283013; active = hit-call score of the fitted dose curve at least 0.9, where 1 is the maximum)
How it was run: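 HepG2 cells were transiently transfected with multiplexed GAL4-UAS reporters and a chimeric RXRb-Gal4 construct, then exposed for 24 h. Reporter mRNA was quantified by RT-PCR, FAM labeling, HpaI digestion and capillary electrophoresis; gain of signal was scored against DMSO.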

Chain of human Peroxisome Proliferator-activated Receptor alpha (PPARa), PPARA (gene 5465) (Q07869 whole entry, looked up, the tested form may be a part): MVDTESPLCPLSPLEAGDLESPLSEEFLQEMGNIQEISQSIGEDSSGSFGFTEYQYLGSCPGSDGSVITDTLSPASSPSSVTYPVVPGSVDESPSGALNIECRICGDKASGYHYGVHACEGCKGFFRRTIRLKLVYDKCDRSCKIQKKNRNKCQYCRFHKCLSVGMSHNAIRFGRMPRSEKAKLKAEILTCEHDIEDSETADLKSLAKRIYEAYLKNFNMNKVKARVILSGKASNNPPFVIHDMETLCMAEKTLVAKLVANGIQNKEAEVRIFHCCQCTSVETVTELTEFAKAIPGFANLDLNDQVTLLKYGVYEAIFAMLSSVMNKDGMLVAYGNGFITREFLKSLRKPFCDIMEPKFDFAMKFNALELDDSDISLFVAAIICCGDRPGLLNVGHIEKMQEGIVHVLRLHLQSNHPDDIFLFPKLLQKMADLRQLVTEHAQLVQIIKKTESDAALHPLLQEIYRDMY
Chain of human Peroxisome Proliferator-activated Receptor delta (PPARd), PPARD (gene 5467) (Q03181 whole entry, looked up, the tested form may be a part): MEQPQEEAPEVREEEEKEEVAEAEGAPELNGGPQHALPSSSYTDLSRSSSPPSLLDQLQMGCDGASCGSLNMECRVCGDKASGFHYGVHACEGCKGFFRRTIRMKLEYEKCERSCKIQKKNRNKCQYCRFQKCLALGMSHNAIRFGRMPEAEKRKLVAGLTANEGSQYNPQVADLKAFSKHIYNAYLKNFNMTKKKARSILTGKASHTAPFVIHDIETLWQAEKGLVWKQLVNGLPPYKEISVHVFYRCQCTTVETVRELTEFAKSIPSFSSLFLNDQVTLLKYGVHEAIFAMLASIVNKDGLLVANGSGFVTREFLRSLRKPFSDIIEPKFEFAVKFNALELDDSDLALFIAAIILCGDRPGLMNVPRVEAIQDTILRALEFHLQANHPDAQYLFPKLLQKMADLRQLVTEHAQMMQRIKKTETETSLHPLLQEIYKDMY
Chain of Peroxisome proliferator-activated receptor gamma (Homo sapiens) (P37231 whole entry, looked up): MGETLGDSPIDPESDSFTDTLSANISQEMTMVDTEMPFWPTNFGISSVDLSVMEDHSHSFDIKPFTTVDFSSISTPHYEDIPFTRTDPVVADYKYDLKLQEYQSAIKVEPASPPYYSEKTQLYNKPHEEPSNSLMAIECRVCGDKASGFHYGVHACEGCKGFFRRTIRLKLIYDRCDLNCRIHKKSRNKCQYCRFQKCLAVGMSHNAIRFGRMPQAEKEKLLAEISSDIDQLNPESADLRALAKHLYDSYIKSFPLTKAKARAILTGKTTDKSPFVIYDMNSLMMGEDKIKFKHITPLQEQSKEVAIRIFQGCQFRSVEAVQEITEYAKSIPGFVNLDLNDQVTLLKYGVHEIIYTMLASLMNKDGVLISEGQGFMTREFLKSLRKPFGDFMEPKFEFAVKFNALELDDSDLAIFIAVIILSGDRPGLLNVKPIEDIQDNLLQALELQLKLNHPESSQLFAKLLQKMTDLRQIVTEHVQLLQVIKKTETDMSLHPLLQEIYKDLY
Chain of E-selectin (Homo sapiens) (P16581 whole entry, looked up): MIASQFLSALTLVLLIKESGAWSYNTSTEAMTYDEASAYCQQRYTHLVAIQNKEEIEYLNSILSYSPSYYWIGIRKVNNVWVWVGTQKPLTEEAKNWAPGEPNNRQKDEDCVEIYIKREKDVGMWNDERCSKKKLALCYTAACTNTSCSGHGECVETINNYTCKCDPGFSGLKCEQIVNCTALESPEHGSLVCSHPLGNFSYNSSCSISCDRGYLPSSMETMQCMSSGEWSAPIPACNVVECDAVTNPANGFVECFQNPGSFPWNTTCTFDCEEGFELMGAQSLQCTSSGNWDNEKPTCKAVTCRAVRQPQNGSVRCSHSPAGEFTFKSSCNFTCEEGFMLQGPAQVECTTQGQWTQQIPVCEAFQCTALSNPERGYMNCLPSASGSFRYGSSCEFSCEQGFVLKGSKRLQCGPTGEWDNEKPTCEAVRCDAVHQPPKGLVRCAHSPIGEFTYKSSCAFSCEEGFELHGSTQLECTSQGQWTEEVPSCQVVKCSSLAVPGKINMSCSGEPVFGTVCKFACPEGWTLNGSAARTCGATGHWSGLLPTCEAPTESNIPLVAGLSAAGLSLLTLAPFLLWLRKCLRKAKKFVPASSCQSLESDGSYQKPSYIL
Chain of Nuclear receptor subfamily 1 group I member 2 (Homo sapiens) (O75469 whole entry, looked up, the tested form may be a part): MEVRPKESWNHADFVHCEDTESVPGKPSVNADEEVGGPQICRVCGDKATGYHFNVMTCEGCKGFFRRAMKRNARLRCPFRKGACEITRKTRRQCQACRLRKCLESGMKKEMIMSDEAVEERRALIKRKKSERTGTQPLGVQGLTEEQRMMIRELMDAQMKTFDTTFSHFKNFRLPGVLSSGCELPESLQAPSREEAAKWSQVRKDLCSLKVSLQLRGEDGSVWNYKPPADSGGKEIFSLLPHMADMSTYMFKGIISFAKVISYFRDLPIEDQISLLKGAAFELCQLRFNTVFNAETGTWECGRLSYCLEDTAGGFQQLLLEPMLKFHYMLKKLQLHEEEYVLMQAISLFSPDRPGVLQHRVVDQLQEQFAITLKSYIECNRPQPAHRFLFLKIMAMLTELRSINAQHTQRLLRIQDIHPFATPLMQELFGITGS
Chain of human RAR-related Orphan Receptor beta (RORb), RORB (gene 6096) (Q92753 whole entry, looked up, the tested form may be a part): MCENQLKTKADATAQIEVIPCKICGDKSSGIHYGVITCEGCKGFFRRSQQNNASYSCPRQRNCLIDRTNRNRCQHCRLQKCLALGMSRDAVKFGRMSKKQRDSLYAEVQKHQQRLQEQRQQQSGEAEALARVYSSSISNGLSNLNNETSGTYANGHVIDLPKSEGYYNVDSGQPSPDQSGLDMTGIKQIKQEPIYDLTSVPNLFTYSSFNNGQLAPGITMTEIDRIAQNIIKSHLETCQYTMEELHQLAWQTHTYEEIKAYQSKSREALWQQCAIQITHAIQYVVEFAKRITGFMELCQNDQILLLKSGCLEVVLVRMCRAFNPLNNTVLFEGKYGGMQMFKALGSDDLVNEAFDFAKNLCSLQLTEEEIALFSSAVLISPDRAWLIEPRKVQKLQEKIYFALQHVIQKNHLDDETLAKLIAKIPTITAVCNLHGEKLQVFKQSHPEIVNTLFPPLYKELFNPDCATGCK
Chain of human Retinoic Acid Receptor gamma (RARg), RARG (gene 5916) (P13631 whole entry, looked up, the tested form may be a part): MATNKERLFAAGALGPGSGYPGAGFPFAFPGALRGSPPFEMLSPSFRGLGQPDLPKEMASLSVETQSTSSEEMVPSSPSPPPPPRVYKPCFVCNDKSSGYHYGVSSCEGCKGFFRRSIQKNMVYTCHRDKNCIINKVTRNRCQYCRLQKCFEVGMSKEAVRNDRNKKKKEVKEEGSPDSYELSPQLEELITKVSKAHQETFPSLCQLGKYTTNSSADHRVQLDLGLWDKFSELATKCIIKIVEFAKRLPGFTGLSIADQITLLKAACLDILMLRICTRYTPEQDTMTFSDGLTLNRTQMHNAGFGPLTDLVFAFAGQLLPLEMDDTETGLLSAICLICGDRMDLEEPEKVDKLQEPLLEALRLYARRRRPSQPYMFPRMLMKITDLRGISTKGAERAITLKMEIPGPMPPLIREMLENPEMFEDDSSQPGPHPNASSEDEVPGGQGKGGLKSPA
Chain of Retinoic acid receptor RXR-alpha (Homo sapiens) (P19793 whole entry, looked up, the tested form may be a part): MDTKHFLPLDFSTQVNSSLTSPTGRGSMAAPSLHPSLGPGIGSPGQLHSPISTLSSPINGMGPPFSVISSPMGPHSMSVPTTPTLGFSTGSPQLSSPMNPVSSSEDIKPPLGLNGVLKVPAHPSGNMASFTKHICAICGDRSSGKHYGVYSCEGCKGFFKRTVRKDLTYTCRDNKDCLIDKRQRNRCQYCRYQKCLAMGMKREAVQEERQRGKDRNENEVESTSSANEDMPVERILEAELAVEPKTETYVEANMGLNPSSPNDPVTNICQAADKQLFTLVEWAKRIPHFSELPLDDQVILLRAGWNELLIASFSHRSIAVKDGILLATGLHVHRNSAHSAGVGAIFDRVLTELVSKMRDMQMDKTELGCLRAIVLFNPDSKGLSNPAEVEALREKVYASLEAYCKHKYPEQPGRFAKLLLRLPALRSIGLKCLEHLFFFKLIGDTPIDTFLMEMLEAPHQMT
Chain of human Retinoic Acid Receptor beta (RARb), RARB (gene 5915) (P10826 whole entry, looked up, the tested form may be a part): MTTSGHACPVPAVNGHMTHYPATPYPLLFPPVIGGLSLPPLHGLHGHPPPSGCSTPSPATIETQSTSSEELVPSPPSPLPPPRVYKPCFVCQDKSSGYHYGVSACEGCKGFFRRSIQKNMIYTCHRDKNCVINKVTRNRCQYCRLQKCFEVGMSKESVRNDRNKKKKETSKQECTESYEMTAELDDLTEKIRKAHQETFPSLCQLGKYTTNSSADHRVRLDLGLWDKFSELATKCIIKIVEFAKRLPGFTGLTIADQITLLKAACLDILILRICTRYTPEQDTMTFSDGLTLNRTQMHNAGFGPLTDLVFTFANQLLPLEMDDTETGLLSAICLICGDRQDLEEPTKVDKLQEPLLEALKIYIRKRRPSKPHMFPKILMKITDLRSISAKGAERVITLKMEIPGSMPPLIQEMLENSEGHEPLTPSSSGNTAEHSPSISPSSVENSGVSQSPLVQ
Chain of human Retinoid X Receptor beta (RXRb), RXRB (gene 6257) (P28702 whole entry, looked up, the tested form may be a part): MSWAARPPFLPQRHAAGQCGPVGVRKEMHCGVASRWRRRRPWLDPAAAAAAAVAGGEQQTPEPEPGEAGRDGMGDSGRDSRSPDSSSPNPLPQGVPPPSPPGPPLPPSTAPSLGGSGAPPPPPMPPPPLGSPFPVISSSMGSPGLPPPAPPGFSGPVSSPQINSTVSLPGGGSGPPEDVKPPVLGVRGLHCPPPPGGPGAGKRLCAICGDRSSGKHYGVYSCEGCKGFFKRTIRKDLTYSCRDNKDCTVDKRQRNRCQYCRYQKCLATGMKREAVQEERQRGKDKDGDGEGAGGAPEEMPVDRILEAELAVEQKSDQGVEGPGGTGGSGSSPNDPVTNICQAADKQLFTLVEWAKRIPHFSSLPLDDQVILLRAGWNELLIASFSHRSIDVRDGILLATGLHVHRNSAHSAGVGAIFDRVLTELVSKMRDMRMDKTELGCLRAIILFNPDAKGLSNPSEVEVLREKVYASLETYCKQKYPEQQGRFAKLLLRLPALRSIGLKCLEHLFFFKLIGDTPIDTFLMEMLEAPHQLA

## Cc1cc2c3c(c1)C(c1ccccc1)=N[C@@H](NC(=O)c1ccncc1)C(=O)N3CC2
[1]
  outcome: inactive
[2]
  outcome: inactive
[3]
  outcome: inactive
[4]
  outcome: inactive
[5]
  outcome: inactive
[6]
  outcome: inactive
[7]
  outcome: inactive
[8]
  AC50: 1.71 µM (active)
[9]
  AC50: 2.54 µM (active)
[10]
  outcome: inactive
[11]
  outcome: inactive
[12]
  outcome: inactive
[13]
  outcome: inactive
[14]
  outcome: inactive
[15]
  outcome: inactive
[16]
  outcome: inactive
[17]
  outcome: inactive

## CC#Cc1cc(C)nc(Nc2ccccc2)n1
[1]
  outcome: inactive
[2]
  outcome: inactive
[3]
  AC50: 0.606 µM (active)
[4]
  outcome: inactive
[5]
  outcome: inactive
[7]
  AC50: 17.9 µM (active)
[8]
  AC50: 6.26 µM (active)
[9]
  outcome: inactive
[18]
  AC50: 61.7 µM (active)
[14]
  outcome: inactive
[15]
  outcome: inactive
[16]
  outcome: inactive
[17]
  outcome: inactive
